HepG2 tox: HepG2 cytotoxicity, counter-screen for TGF-b inhibitors; HepG2 CAGA-GFP viability, ATP luminescence, 18 h; Potency, µM (titrated, usually from 46.1 µM), actives largely listed as cytotoxic; 410,000 compounds, 0.76% hits; AID 588856
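HepG2 CAGA-GFP cells (1000/well, DMEM with 1% FBS) received compound, then TGF-beta at 500 pg/mL final, and were incubated 18 hours at 37 degrees C. Viability was read by CellTiter-Glo luminescence. Media-only wells were set as complete cell-killing and DMSO as no toxicity.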
TDP1 inh: inhibitors of human tyrosyl-DNA phosphodiesterase TDP1; Q9NUW8; 350,000 compounds, 0.28% hits; recombinant TDP1, AlphaScreen DNA substrate cleavage; Potency, µM (titrated, usually from 130 µM), actives largely listed as inhibitors; AID 485290; note: nearly all actives have a fitted effect of over 40% in size
Target sequence (Q9NUW8 whole entry, looked up): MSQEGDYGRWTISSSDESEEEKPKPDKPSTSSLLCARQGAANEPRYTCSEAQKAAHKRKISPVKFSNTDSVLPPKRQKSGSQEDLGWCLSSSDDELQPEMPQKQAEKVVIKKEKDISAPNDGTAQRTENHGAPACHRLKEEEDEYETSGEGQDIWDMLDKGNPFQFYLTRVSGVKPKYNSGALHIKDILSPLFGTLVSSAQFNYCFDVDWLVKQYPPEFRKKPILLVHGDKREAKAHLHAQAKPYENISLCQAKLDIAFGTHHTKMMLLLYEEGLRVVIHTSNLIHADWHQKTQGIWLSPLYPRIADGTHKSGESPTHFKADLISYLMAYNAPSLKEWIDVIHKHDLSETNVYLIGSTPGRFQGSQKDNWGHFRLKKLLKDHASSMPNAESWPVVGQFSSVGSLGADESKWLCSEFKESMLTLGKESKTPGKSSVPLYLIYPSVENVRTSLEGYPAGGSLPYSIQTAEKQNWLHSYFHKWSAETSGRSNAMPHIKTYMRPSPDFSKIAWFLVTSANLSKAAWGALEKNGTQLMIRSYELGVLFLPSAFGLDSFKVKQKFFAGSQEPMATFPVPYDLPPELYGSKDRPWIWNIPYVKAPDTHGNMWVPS
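Here, a 5' biotin and 3' phosphotyrosine-FITC DNA oligonucleotide reports Tdp1 activity: intact substrate bridges AlphaScreen beads, while cleavage leaves a 3' phosphate and drops signal. All incubations at room temperature.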
TDP1 cell noCPT: qHTS for Inhibitors of human tyrosyl-DNA phosphodiesterase 1 (TDP1): qHTS in cells in absence of CPT | 420,000 compounds, 15% hits | Potency, µM (doses to about 46.2 µM), actives largely listed as inhibitors | DT40 Tdp1-/- hTDP1 cells, no CPT, ATP luminescence, 48 h; note: nearly all actives have a fitted effect of over 55% in size
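Luminescent ATP content (CellTiter-Glo) served as the growth readout. Knockout chicken DT40 cells expressing human TDP1 were exposed to compounds without camptothecin for a minimum 48 hr at 37 °C.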
IL1B secr inh: blocks inflammasome-driven IL-1 beta release; THP-1 LPS/ATP IL-1B secretion, AlphaLISA, 16 h; active compounds read low; activity change, % at 57.5 µM; 360,000 compounds, 4.7% hits; AID 743279; in the data active = activity change below about -50%; inconclusive = mostly about -30% to -49%
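Secreted IL-1B measured by AlphaLISA bead assay after 16 h compound exposure of THP-1 cells; compounds (final up to 57.5 uM) added 1 h before LPS (250 ng/mL) and ATP (1.25 mM) stimulation; lower signal means less secretion.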
TDP1 cell CPT: growth inhibition of DT40 Tdp1-/-;hTDP1 cells with camptothecin (screen for TDP1 inhibitors); Potency, µM (titrated, usually from 46.2 µM), usual class: inhibitors; chicken DT40 Tdp1-/-;hTDP1 cells + 20 nM CPT, ATP luminescence, 48 h; 420,000 compounds, 12% hits; AID 686979; note: nearly all actives have a fitted effect of over 55% in size
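Chicken DT40 Tdp1-/- cells stably complemented with human TDP1 were seeded at 400 cells/well in medium containing 20 nM camptothecin, exposed to pin-transferred compounds, and grown at 37 °C for at least 48 hr. Viability was read as ATP luminescence.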
TGFb inhibitor: TGF-b pathway inhibition | HepG2 CAGA-GFP TGF-b/SMAD3 reporter, GFP fluorescence, 18 h; TGF-beta stimulated, 500 pg/mL final | Potency, µM (top dose mostly 46.1 µM), usual class: inhibitors | 410,000 compounds, 1.2% hits; note: nearly all actives have a fitted effect of over 65% in size
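HEPG2 CAGA-GFP cells (1000/well, DMEM with 1% FBS) were pre-incubated 2 h at 37 degrees C, given compound by pin tool, then stimulated with TGF-beta at 500 pg/mL final for 18 h before per-cell GFP fluorescence imaging.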
Hits are given with their value; i = inactive; ? = inconclusive; nt = not tested or not shown; [ ] = another dose, or the depositor's remark. Most compounds without a hit are left out; they make up all but 18% or so of the library. Unless noted, calls come from the whole dose curve; as a rule, active = well fitted curve in the direction sought with a large enough effect; inconclusive = small, poorly fitted or top-dose-only effect, or another doubt; inactive = no such curve, though single readings can be large; an effect the other way counts as inactive or inconclusive.

SMILES	HepG2 tox	TDP1 inh	TDP1 cell noCPT	IL1B secr inh	TDP1 cell CPT	TGFb inhibitor
CC(=O)Nc1ccc(-c2cc(C(=O)O)c3c(-c4ccccc4)[nH]nc3n2)cc1	i	i	i	nt	i	i
COc1ccc(-c2noc(CSCC(=O)Nc3cccc(C(F)(F)F)c3)n2)cc1OC	i	i	i	nt	i	i
COC(=O)NC(/C(C(=O)OC)=C(\C)NCc1ccccc1)c1ccccc1 (stereo unspecified)	nt	i[21 µM]	nt	nt	nt	nt
COc1ccc(C)cc1NC(=O)c1ccc(=O)n(Cc2ccccc2)c1	i	i	23µM	nt	?	i
O=[N+]([O-])c1ccc(N/N=C2/CCCCC2c2ccccn2)cc1 (stereo unspecified)	i	i	i	i	i	i
CCOc1cc(C(=O)Nc2ccc(N3CCOCC3)cc2)cc(Br)c1OC	i	i	26µM	i	?	i
COc1c(C2=CC(=O)N(C)C2=O)c2c(n1C)C(=O)c1ccccc1C2=O	nt	i	0.58µM	nt	0.52µM	nt
Cc1ccc(-c2c(CN3CCN(c4cccc(C)c4C)CC3)csc2C)cc1	i	i	21µM	nt	15µM	?
CN(CCCC1CCCC1)C(=O)c1cc(COc2c(F)cccc2F)on1	i	79.4µM	i	i	i	i
CCC(C)NCC(=O)Nc1ccc(-c2nc3cc(NC(=O)CNC(C)CC)ccc3o2)cc1 (stereo unspecified)	i	i	7.31µM	i	6.51µM	?
Cc1ccc(OCCC(=O)OCC(=O)Nc2ccc(F)cc2)cc1	i	i	i	i	?	i
CCc1ccc(C(=O)NC2=NC(c3cc(OC)ccc3OC)CC(=O)N2)cc1 (stereo unspecified)	i	i	i	nt	i	i
COc1ccc(-c2noc(CN3CCC(Cc4ccccc4)CC3)n2)cc1	i	i	i	i	i	i
CCn1c(-c2ccccc2F)nc2cc(NC(C)=O)cc(C(=O)NCC3CCOCC3)c21	nt	nt	i	nt	i	nt
COC(=O)[C@]12CCCCC=C1N(Cc1cccc3ccccc13)C(=O)[C@H](CC(=O)NCCCCc1ccccc1)C2	nt	nt	16.4µM	-63.8	?	nt
CC1(C(=O)Nc2ccc(F)c(Cl)c2)Cc2c(-c3cccc(C(F)(F)F)c3)ccnc2O1 (stereo unspecified)	i	nt	?	i	?	?
O=C(/C=C/c1ccc(Cl)cc1Cl)c1nc2ccccc2[nH]1	i	i	?	i	12µM	i
Cc1cc(C)cc(N(C(=O)c2nsc(Cl)c2Cl)C(C(=O)NC2CCCC2)c2ccc(O)cc2)c1 (stereo unspecified)	i	i	?	-80	i	?
N#CCCC(CCC#N)C1=NCCc2ccccc21	i	nt	i	i	i	i
COc1cc(CNCCSc2nnnn2C)cc(Cl)c1OCc1ccccc1	i	i	?	nt	?	i
CCOc1ccc(C(=O)Nc2c(C(=O)N3CCN(c4ccccc4F)CC3)oc3ccccc23)cc1	i	i	i	nt	?	i
CC(=O)Nc1ccc(/C=C/c2ccnc3ccccc23)cc1	i	nt	11µM	nt	16µM	i
Clc1ccc(NCc2cccnc2)c(Cl)c1	i	nt	?	-59	i	i
Cc1ccc(NS(=O)(=O)c2c(C)nc3sc(C)c(C)n3c2=O)cc1F	i	?	15µM	nt	12µM	?
O=C(Nc1ncc(Cc2ccc(SC(F)F)cc2)s1)c1ccccc1	i	i	2.31µM	i	2.91µM	?
SMILES	HepG2 tox	TDP1 inh	TDP1 cell noCPT	IL1B secr inh	TDP1 cell CPT	TGFb inhibitor
CNC(=O)COc1ccc(NC(=O)CCn2nc(-c3ccc(C)cc3)c3ccccc3c2=O)cc1	i	i	21µM	nt	?	i
COc1cccc(/C=N/NC(=S)Nc2cccc(C(=O)O)c2)c1	i	i	i	i	i	i
O=C(CSc1nnc(-c2ccncc2)o1)Nc1ccc(F)c(F)c1	i	i	i	i	i	i
Cc1ccccc1Nc1cc(C)c2c(O)cccc2n1	i	i	?	-87	?	i
S=c1nc(C23CC4CC(CC(C4)C2)C3)[nH][nH]1	i	nt	i	i	i	i
O=c1c(-c2ccc(Cl)cc2)nc2cnc(N3CCNCC3)nc2n1Cc1ccc(F)cc1	nt	nt	9.2µM	nt	6.51µM	nt
